Results from PubChem BioAssay (Tox21).
Records with an inconclusive call do not appear. Active and inactive are the calls of the source. Unless noted, calls come from the whole dose curve; as a rule, active = well fitted curve in the direction sought with a large enough effect in the repeat runs; inconclusive = weak or mixed curves; inactive = no such curve, though single readings can be large; an effect the other way counts as inactive or inconclusive.

What was measured:
[1] = biological target: Peroxisome proliferator-activated receptor delta (Homo sapiens) (UniProt Q03181); assay: qHTS assay to identify small molecule agonists of the peroxisome proliferator-activated receptor delta (PPARd) signaling pathway (AID 743212; calls by dose curve)
Outline: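 HEK293H PPARd-bla cells; 5 h preincubation 37 C/5% CO2; compound (DMSO) 37 C; LiveBLAzer B/G FRET substrate 2 h RT; fluorescence intensity.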

[2] = qHTS assay to identify small molecule antagonists of the peroxisome proliferator-activated receptor delta (PPARd) signaling pathway - cell viability counter screen (AID 743213); note: nearly all actives have a fitted effect of over 50% in size
Outline: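 HEK293H PPARd UAS-bla cells, 5 h pre-incubation, compound + L165041 300 nM final, 17 h 37 C; B/G FRET substrate 2 h RT; then CellTiter-Glo 30 min RT, luminescence.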

[3] = biological target: Peroxisome proliferator-activated receptor delta (Homo sapiens) (UniProt Q03181); assay: qHTS assay to identify small molecule antagonists of the peroxisome proliferator-activated receptor delta (PPARd) signaling pathway (AID 743215; active = well fitted inhibition curve with a large enough effect in the signal ratio in the repeat runs, not every such curve was filed as active; the % refers to the signal ratio;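 note: cells stimulated with agonist L165041 at 300 nM final during compound exposure; series mostly up to about 62 µM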)
Outline: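 Antagonist-mode beta-lactamase reporter screen: HEK293H cells with UAS-bla under PPARd control, stimulated by 300 nM L165041 (final) alongside test compound for 17 h at 37 C, then FRET fluorescence after 2 h substrate incubation.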

[4] = qHTS assay to identify small molecule agonists of the farnesoid-X-receptor (FXR) signaling pathway - cell viability counter screen (AID 743218); note: nearly all actives have a fitted effect of over 45% in size
Outline: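 In GeneBLAzer FXR-UAS-bla HEK 293T cells, compounds act for 16 h at 37 C. Cell viability is then scored in the reporter wells by CellTiter-Glo, 30 min at RT, luminescence.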

[5] = biological target: Bile acid receptor (Homo sapiens) (UniProt Q96RI1); assay: qHTS assay to identify small molecule agonists of the farnesoid-X-receptor (FXR) signaling pathway (AID 743220; active = well fitted activation curve with a large enough effect in the signal ratio in the repeat runs, not every such curve was filed as active; the % refers to the signal ratio)
Outline: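 Beta-lactamase reporter under UAS control in GeneBLAzer FXR HEK 293T cells (5000/well) measured with LiveBLAzer FRET substrate after 2 h at room temperature. Compound exposure lasted 16 h at 37C.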

[6] = qHTS assay to identify small molecule antagonists of the farnesoid-X-receptor (FXR) signaling pathway - cell viability counter screen (AID 743221; active = well fitted cell-killing curve with a large enough effect in the repeat runs, not every such curve was filed as active; note: nearly all actives have a fitted effect of over 50% in size)
Outline: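 Quantitative HTS of the Tox21 10K library run in parallel with the beta-lactamase reporter read. HEK 293T cells carrying a UAS-driven bla reporter got compound and 50 uM CDCA (final) for 16 h; ATP-based luminescence followed.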

[7] = biological target: Vitamin D3 receptor (Homo sapiens) (UniProt P11473); assay: qHTS assay to identify small molecule agonists of the vitamin D receptor (VDR) signaling pathway (AID 743222; calls by dose curve)
Outline: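 Agonist activity measured in VDR-bla reporter cells. Exposure 16 h, 37C, 5% CO2; detection by B/G FRET substrate, 2 h RT.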

[8] = biological target: Vitamin D3 receptor (Homo sapiens) (UniProt P11473); assay: qHTS assay to identify small molecule antagonists of the vitamin D receptor (VDR) signaling pathway (AID 743223; active = well fitted inhibition curve with a large enough effect in the signal ratio in the repeat runs, not every such curve was filed as active; the % refers to the signal ratio)
Outline: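 Fluorescence from LiveBLAzer B/G FRET substrate, read after 2 h at room temperature, reflects beta-lactamase reporter activity in VDR-bla cells treated 16 h at 37C with compounds and agonist 1alpha,25-dihydroxyvitamin D3 (3 nM final).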

[9] = qHTS assay to identify small molecule agonists of the vitamin D receptor (VDR) signaling pathway - cell viability counter screen (AID 743224); note: series mostly up to about 63 µM; nearly all actives have a fitted effect of over 50% in size
Outline: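 VDR-bla cell line, quantitative HTS format; 16 h compound incubation (37C, 5% CO2); ATP-based CellTiter-Glo luminescence measured in the reporter assay wells.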

[10] = biological target: Bile acid receptor (Homo sapiens) (UniProt Q96RI1); assay: qHTS assay to identify small molecule antagonists of the farnesoid-X-receptor (FXR) signaling pathway (AID 743217; active = well fitted inhibition curve with a large enough effect in the signal ratio in the repeat runs, not every such curve was filed as active; the % refers to the signal ratio)
Outline: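 Beta-lactamase reporter under UAS control in HEK 293T cells; compound exposure 16 h at 37 °C in the presence of chenodeoxycholic acid (50 uM final); signal from B/G FRET substrate after 2 h at room temperature.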
% is set by controls: 0 for no effect and ±100 for the full control effect.

Sequence of Vitamin D3 receptor (Homo sapiens) (P11473 whole entry, looked up): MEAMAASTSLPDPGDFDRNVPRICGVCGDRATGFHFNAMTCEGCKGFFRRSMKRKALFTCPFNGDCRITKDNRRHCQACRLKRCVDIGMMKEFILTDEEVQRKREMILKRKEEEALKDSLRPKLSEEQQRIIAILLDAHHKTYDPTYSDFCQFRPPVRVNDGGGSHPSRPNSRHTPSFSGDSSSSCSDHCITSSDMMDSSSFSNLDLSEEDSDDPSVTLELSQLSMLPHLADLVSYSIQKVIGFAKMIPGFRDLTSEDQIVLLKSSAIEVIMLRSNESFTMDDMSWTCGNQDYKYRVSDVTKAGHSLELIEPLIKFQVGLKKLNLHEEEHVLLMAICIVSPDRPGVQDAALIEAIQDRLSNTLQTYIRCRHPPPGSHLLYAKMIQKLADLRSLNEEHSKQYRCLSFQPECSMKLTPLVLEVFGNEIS
Sequence of Bile acid receptor (Homo sapiens) (Q96RI1 whole entry, looked up): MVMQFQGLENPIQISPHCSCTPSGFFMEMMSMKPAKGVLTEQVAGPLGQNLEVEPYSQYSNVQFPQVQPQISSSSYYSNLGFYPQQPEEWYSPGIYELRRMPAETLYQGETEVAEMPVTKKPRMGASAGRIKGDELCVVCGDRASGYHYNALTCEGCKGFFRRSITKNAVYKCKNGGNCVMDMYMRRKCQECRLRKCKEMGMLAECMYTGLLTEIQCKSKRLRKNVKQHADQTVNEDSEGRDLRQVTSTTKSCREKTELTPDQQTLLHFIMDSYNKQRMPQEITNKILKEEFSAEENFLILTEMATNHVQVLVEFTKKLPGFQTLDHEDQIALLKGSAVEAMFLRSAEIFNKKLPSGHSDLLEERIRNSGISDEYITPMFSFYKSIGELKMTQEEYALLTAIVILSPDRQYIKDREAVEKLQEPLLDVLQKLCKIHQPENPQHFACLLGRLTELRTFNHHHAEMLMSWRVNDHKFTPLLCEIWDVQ
Sequence of Peroxisome proliferator-activated receptor delta (Homo sapiens) (Q03181 whole entry, looked up): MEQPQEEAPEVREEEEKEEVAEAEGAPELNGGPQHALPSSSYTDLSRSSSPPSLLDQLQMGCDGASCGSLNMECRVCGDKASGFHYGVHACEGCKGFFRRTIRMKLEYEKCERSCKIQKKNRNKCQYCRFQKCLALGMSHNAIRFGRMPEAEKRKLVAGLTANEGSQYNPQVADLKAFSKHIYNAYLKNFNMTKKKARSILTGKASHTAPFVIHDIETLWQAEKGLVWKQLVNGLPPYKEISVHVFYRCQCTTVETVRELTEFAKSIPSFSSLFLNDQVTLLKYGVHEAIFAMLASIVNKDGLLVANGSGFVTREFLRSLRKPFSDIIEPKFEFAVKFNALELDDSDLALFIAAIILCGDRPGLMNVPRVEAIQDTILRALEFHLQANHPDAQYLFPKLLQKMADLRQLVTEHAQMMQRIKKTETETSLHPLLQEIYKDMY

CCCCOC(=O)C(C)O (stereo not drawn)
inactive: outcome [1] | outcome [2] | outcome [3] | outcome [4] | outcome [5] | outcome [6] | outcome [7] | outcome [8] | outcome [9]

O=C1c2ccccc2C(=O)c2cc(Cl)ccc21
inactive: activation [1] -1.6% [at 5.95 µM] | viability change, negative = cytotoxic [2] 3.97% [at 6.26 µM] | ratio activity, negative = inhibition [3] 5.48% [at 6.26 µM] | viability change, negative = cytotoxic [4] -3.87% [at 5.95 µM] | activation [5] 0.306% [at 5.95 µM] | activity change, negative = cytotoxicity [6] -3.54% [at 5.95 µM] | activation [7] -5.27% [at 6.01 µM] | activity change, negative = inhibition [8] -12.7% [at 6.95 µM] | activity change, negative = cytotoxicity [9] -4.49% [at 5.95 µM]

CC/C(C)=N\O[Si](C)(O/N=C(\C)CC)O/N=C(\C)CC
inactive: outcome [1] | outcome [2] | outcome [3] | outcome [10] | outcome [5] | outcome [6] | outcome [7] | outcome [9]

CCCCCCCCCCCCCBr
inactive: outcome [1] | outcome [2] | outcome [3] | outcome [4] | outcome [5] | outcome [6] | outcome [9]

Cc1c(N)cccc1Cl
inactive: outcome [1] | outcome [2] | outcome [3] | outcome [10] | outcome [5] | outcome [6] | outcome [8] | outcome [9]

O=C(O)CSCC(=O)NC1CCSC1=O (stereo not drawn)
inactive: outcome [1] | outcome [2] | outcome [3] | outcome [4] | outcome [5] | outcome [6] | outcome [7] | outcome [9]

Cc1ccccc1C(N)=O
inactive: outcome [1] | outcome [2] | outcome [3] | outcome [10] | outcome [4] | outcome [5] | outcome [6] | outcome [9]

CC(=O)CC(=O)Nc1ccc(C)cc1C
inactive: outcome [1] | outcome [2] | outcome [3] | outcome [4] | outcome [5] | outcome [6] | outcome [9]

CCNC(=O)NCc1cccc(Cl)c1
inactive: outcome [1] | outcome [2] | outcome [3] | outcome [4] | outcome [5] | outcome [6] | outcome [7] | outcome [9]

O=C(O)c1cc2ccccc2nc1C(=O)O
inactive: outcome [1] | outcome [2] | outcome [3] | outcome [10] | outcome [5] | outcome [7]

O=C(CCCl)NCCc1ccccc1
inactive: outcome [1] | outcome [2] | outcome [3] | outcome [10] | outcome [4] | outcome [5] | outcome [6] | outcome [7] | outcome [8] | outcome [9]

CC12CCC(C1)C(C)(C)C2O (stereo not drawn)
inactive: outcome [1] | outcome [2] | outcome [3] | outcome [10] | outcome [4] | outcome [5] | outcome [7] | outcome [8]

NCC1(Cc2noc(=O)[nH]2)CCCCC1
inactive: outcome [1] | outcome [2] | outcome [3] | outcome [4] | outcome [6] | outcome [7] | outcome [8] | outcome [9]

CCCC(=O)OCCC(C)CCC=C(C)C (stereo not drawn)
inactive: outcome [1] | outcome [2] | outcome [3] | outcome [4] | outcome [6] | outcome [9]

ONc1ccccc1
inactive: outcome [1] | outcome [2] | outcome [3] | outcome [4] | outcome [6] | outcome [7] | outcome [8]

COC(=O)c1cc(Cl)cc(Cl)c1
inactive: outcome [1] | outcome [2] | outcome [3] | outcome [4] | outcome [6] | outcome [7] | outcome [8] | outcome [9]

CCOc1cccc(N)c1
inactive: outcome [1] | outcome [2] | outcome [3] | outcome [4] | outcome [6] | outcome [7] | outcome [8] | outcome [9]

COc1nc(N)nc2nc[nH]c12
inactive: outcome [1] | outcome [2] | outcome [3] | outcome [4] | outcome [6] | outcome [9]

CCOC(CN1CCN(CC(C)C(=O)c2ccccc2)CC1)c1ccccc1 (stereo not drawn)
inactive: outcome [1] | outcome [2] | outcome [3] | outcome [4] | outcome [6] | outcome [9]

c1ccc2c(CC3=NCCN3)cccc2c1
inactive: outcome [1] | outcome [2] | outcome [3] | outcome [4] | outcome [6] | outcome [9]

C#CCN[C@@H]1CCc2ccccc21
inactive: outcome [1] | outcome [2] | outcome [3] | outcome [4] | outcome [6] | outcome [9]

C/C=C(\C)C(C)=O
inactive: outcome [1] | outcome [2] | outcome [3] | outcome [4] | outcome [6]

[O-][n+]1cccc(/C(Cl)=N/OC[C@@H](O)CN2CCCCC2)c1
inactive: outcome [1] | outcome [2] | outcome [3] | outcome [4] | outcome [6] | outcome [9]

C=CCCCCCCCC
inactive: outcome [1] | outcome [2] | outcome [3] | outcome [4] | outcome [6] | outcome [7] | outcome [9]

Cc1ncc([N+](=O)[O-])n1CC(C)O (stereo not drawn)
inactive: outcome [1] | outcome [2] | outcome [3] | outcome [4] | outcome [6] | outcome [7] | outcome [8] | outcome [9]

COC(C)(OC)OC
inactive: outcome [1] | outcome [2] | outcome [3] | outcome [4] | outcome [6] | outcome [7] | outcome [9]

CCCCSCCCC
inactive: outcome [1] | outcome [2] | outcome [3] | outcome [4] | outcome [6]

CC(C)=CCC[C@@](C)(O)[C@H]1CC=C(C)CC1
inactive: outcome [1] | outcome [2] | outcome [3] | outcome [4] | outcome [6] | outcome [7] | outcome [9]

O=C(O)CCCCCC(=O)O
inactive: outcome [1] | outcome [2] | outcome [3] | outcome [4] | outcome [6] | outcome [7] | outcome [8] | outcome [9]

CC(C)OC(=O)OCOP(=O)(CO[C@H](C)Cn1cnc2c(N)ncnc21)OCOC(=O)OC(C)C
inactive: outcome [1] | outcome [2] | outcome [3] | outcome [4] | outcome [6] | outcome [7] | outcome [8] | outcome [9]
